# Bioassay records (PubChem BioAssay)
# ALOX12 inh = ALOX12 (human) lipoxygenase inhibition | P18054 | purified 12hLO, xylenol orange hydroperoxide absorbance | Potency, µM (series often up to 108 µM), without a hit: at the top dose activity change, negative = inhibition, actives largely listed as inhibitors | actives 1.1% (n = 580,000); also: % is scaled to controls: 0 for no effect and ±100 for the full control effect
# Target sequence (P18054 whole entry, looked up): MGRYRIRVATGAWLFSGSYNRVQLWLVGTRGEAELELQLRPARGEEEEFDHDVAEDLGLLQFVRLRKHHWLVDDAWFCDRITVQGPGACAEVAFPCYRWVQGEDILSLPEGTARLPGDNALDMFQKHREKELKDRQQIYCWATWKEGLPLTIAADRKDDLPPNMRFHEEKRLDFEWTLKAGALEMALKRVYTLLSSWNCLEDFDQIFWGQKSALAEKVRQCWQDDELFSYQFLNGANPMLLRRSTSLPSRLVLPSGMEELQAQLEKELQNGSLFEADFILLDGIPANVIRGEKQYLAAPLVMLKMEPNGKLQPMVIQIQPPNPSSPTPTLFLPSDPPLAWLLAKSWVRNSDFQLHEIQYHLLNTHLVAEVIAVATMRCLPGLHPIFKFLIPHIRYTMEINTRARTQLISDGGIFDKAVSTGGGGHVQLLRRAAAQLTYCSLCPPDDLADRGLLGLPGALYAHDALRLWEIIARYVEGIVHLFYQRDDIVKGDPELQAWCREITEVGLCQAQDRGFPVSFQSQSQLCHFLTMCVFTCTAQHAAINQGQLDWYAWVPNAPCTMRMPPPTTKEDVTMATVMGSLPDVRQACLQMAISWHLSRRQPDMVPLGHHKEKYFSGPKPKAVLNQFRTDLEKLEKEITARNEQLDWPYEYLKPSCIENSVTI
#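 Purified human 12hLO at 150 nM in 25 mM Hepes, 0.01% Triton X-100, pH 7.0, preincubated 15 min at room temperature with compound. Reaction started with 40 uM arachidonic acid, 30 min at room temperature. Hydroperoxide measured by Fe-xylenol orange, 573/405 nm absorbance ratio.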
# PINK1 modulator = PINK1 expression modulation; PINK1 immunofluorescence, high-content cytometry, 24 h; Potency, µM (highest dose often 76.6 µM), for inactives: top-dose activation (PINK1 increase), usual class: activators; actives 0.2% (n = 410,000); AID 624263; active = well fitted activation curve with a large enough effect; inconclusive = small, poorly fitted or top-dose-only effect; cell line not stated here; also: % of control where 0% means no effect; nearly all actives have a fitted effect of over 65% in size
#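 Stable cell line treated 24 h with compounds at 5 concentrations (CCCP controls), then fixed and immunostained for PINK1 plus nuclear and cell stains; PINK1 immunofluorescence quantified by laser-scanning microplate cytometry.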
# KB-3-1 cytotox = KB-3-1 parental cell cytotoxicity. KB-3-1 viability, CellTiter-Glo ATP luminescence, 72 h. Potency, µM (series often up to 46.1 µM), actives largely listed as cytotoxic. actives 1.4% (n = 400,000); also: % is scaled to controls: 0 for no effect and ±100 for the full control effect; nearly all actives have a fitted effect of over 60% in size
#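 72 h, 37 °C compound treatment of KB-3-1 parental cells; CellTiter-Glo added, 10 min, luminescence read. Data corrected against DMSO-only plates and normalized before curve fitting.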
# KB-V1 cytotox = kills drug-selected multidrug resistant KB-V1 cells. KB-V1 MDR cells viability, CellTiter-Glo, 72 h. Potency, µM (highest dose often 46.1 µM), actives largely listed as cytotoxic. actives 3.4% (n = 400,000). AID 1347076; also: % is scaled to controls: 0 for no effect and ±100 for the full control effect; nearly all actives have a fitted effect of over 60% in size
#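 Luminescent ATP read-out (CellTiter-Glo, 10 min) measures survival of drug-selected KB-V1 MDR cells after 72 h, 37 degrees C compound exposure. Medium: phenol-red-free DMEM, 10% FBS. Values from fitted concentration-response curves.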
# SW480 rerep = induces DNA re-replication in SW480 colon adenocarcinoma cells. SW480 DNA re-replication, Hoechst DNA content imaging, 48 h. Potency, µM (series often up to 46.1 µM), inactives show at the highest dose re-replication activation, most hits filed as activators. actives 1.8% (n = 340,000); also: % of control where 0% means no effect; nearly all actives have a fitted effect of over 55% in size
#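 250 cells/well; 23 nL cpd via pin tool; 48 hr, 37 C, 5% CO2; Hoechst 40 min; imager read of total nuclear intensity, ex 405/em 500-530 nm.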
# MCF10A rereplic = inducers of DNA re-replication in MCF 10A breast cells; MCF 10A DNA re-replication, Hoechst nuclear intensity, 48 h; Potency, µM (top dose mostly 46.1 µM), for inactives: top-dose activity, positive = re-replication, actives largely listed as activators; actives 2.9% (n = 350,000); AID 624296; also: % of control where 0% means no effect; nearly all actives have a fitted effect of over 50% in size
# An asterisk follows results filed as active; i = inactive; u = inconclusive; x = no result given; [ ] = dose if it differs, or a comment. An excerpt weighted towards active compounds, which were near 5.8% of everything screened. Unless noted, calls follow the shape of the dose curve; as a rule, active = well fitted curve in the direction sought with a large enough effect; inconclusive = small, poorly fitted or top-dose-only effect, or another doubt; inactive = no such curve, though single readings can be large; an effect the other way counts as inactive or inconclusive. Potency is read from the fitted curve at half-maximal effect.
SMILES,ALOX12 inh,PINK1 modulator,KB-3-1 cytotox,KB-V1 cytotox,SW480 rerep,MCF10A rereplic
Cc1ccc(C(=O)NCC(=O)N(C)Cc2ccc(Cl)cc2Cl)s1,-27%,1%,i,16µM*,-8%,4%
CN1CCN(C(=O)Cn2ccc3c(Br)cccc32)CC1,-5%,x,x,x,x,x
O=C(CCCOc1ccc(Cl)cc1Cl)Nc1cccnc1,u,1%,i,18µM*,-5%,-1%
CCc1ccc(Cc2cnc(NC(=O)C3=Cc4ccccc4OC3)s2)cc1,2%,x,x,x,x,x
COCc1cc(C)nc(OCC(=O)N/N=C/c2ccc(O)cc2)c1C#N,-15%,3%,i,i,18µM*,-1%
CCCCc1ccc(NC(=O)N2CCN(c3cc(C)nc4ccccc34)CC2)c(C)c1,x,15%,u,u,21µM*,17%
COc1cccc(-n2nnnc2SCC(=O)NC2CCCC2)c1,-11%,-3%,i,21µM*,-2%,3%
CCOc1ccc2nc(SCC(=O)Nc3ccc4c(c3)OCO4)sc2c1,2%,-3%,i,16µM*,25%,3%
CC(C)(C)c1ccc(CN(Cc2ccco2)Cc2nnnn2C2CCCC2)cc1,-29%,u,i,16µM*,13%,u
CCC(C)NC(=O)c1ccc(CNC(=O)NC(C)C)cc1 (stereo unspecified),23%,x,x,x,x,x
O=C1CN(C(=O)c2cccc(Br)c2)c2ccccc2N1,-11%,10%,5.8µM*,10µM*,u,23µM*
Cc1cccc(-n2c(-c3csc(C(C)C)c3)n[nH]c2=S)c1,u,0%[38.3 µM],i,18µM*,-6%,1%
Cc1ccc2c(=O)cc(C(=O)Nc3cccc(Cl)c3)oc2c1,-8%,x,x,x,x,x
CC1CCCN(C(=O)C(C)Sc2nc(-c3ccccc3)cc(C(F)(F)F)n2)C1 (stereo unspecified),7%,x,i,u,u,u
Cc1ccc2oc(C(=O)N3CCCC3)cc(=O)c2c1,-30%,x,x,x,x,x
Cc1ccccc1-c1cnc2[nH]cc(CC(=O)Nc3cccnc3)c2c1,-16%[176 µM],x,x,x,x,x
CC(C)NCC(O)COC1CCC(C(C)(C)C)CC1 (stereo unspecified),-7%,5%,23µM*,u,u,24%
Cc1c(NS(=O)(=O)c2ccccc2)cc(Cl)c(O)c1C,-27%,2%,i,u,-8%,14%
Cc1ccc(C(C)C)c(OCc2n[nH]c(=S)n2Cc2ccc(Cl)cc2)c1,28µM*,x,x,x,x,x
CCOc1ccc(-n2c(N)c(C(=O)NCc3ccco3)c3nc4ccccc4nc32)cc1,x,1%,i,u,u,13µM*
Cc1cnc(=O)[nH]c1SCC(=O)c1ccc(F)cc1,u,3%,i,i,74%,18µM*
COCCOC1CCOC2(CCN(C(=O)c3ccco3)CC2)C1 (stereo unspecified),23%,x,x,x,x,x
O=C(c1cnccn1)N(Cc1cccs1)C1CC1,-5%,x,x,x,x,x
CCOC(=O)c1c(Cl)c(C)nn1-c1nc(OC)cc(OC)n1,-15%,7%,u,2.9µM*,-330%,-50%
CC(C)Sc1ccc2ccccc2n1,-40%,x,x,x,x,x
SMILES,ALOX12 inh,PINK1 modulator,KB-3-1 cytotox,KB-V1 cytotox,SW480 rerep,MCF10A rereplic
c1ccc(Nc2nc(CSc3nnnn3C3CCCC3)cs2)cc1,-14%,x,x,x,x,x
COc1ccc(N(C(=O)c2cccnc2)S(=O)(=O)c2ccc3c4c(cccc24)C(=O)N3C)cc1,3%,2%,i,16µM*,-6%,u
Cc1cc(SCC(=O)NC(=O)NCc2ccco2)nc2c(C)cccc12,22µM*,24%[38.3 µM],i,i,19%,u
CC(=O)C1=C(c2cccc([N+](=O)[O-])c2)N(C(C)=O)n2c(C)nnc2S1,1%,1%,15µM*,i,u,23µM*
COc1ccc(NC(=S)Nc2ncccc2C)cc1OC,5µM*,2%,i,i,-4%,u
O=C(CCc1ccccc1)NC1CCCc2ccccc21 (stereo unspecified),-16%,1%,i,i,1%,5%
NN1C(=O)/C(=C2/Sc3ccccc3N2CCCS(=O)(=O)O)SC1=S,14µM*,-1%,i,i,-6%,-3%
COCCNc1oc(-c2ccc(C)cc2)nc1C#N,u,0%,i,23µM*,-173%,2%
Cc1ccc(N(CC(O)Cn2c3ccccc3c3ccccc32)S(C)(=O)=O)c(C)c1 (stereo unspecified),0%,0%[38.3 µM],23µM*,13µM*,5%,u
Clc1ccc(-c2cn(-c3ccccc3)c3[n+]2CCS3)cc1,-2%,5%,13µM*,i,9%,14%
O=C(NNc1c2ccccc2nc2ccccc12)c1ccc(O)cc1O,-7%,2%,i,i,2%,-16%
COc1ccc(C(=O)N2CCC(c3nn(-c4ccc(Cl)cc4)c(=O)[nH]3)CC2)cc1,35µM*,x,x,x,x,x
CC(=O)c1sc(NC(C)C)c(C#N)c1N,18µM*,x,x,x,x,x
O=C(c1cccc(C(F)(F)F)c1)N1CCC(c2nn(-c3ccc(Cl)cc3)c(=O)[nH]2)CC1,10µM*,x,x,x,x,x
O=C(NCCNC(=O)c1cc2ccccc2[nH]1)C(=O)N1CCCC1,-14%,x,x,x,x,x
CN(Cc1ccon1)Cc1ccccc1OCC(O)CN1CCCCC1 (stereo unspecified),49%,x,x,x,x,x
NC(=O)COC(=O)c1cc([N+](=O)[O-])ccc1NCCO,2%,1%,i,i,-4%,9%
CCn1c(SCC(=O)Nc2cccc(OC)c2)nc2ccccc2c1=O,17%,8%,i,i,-9%,0%
COc1cc2oc(=O)c(CC(=O)NCc3ccc4c(c3)OCO4)c(C)c2cc1OC,-10%,x,x,x,x,x
O=C(CCl)N(c1ccccc1)c1ccccc1,-10%,-2%,u,u,22%,u
C=CCC[C@@H](Cc1ccc(F)cc1)C(=O)OC[C@@H](Cc1c[nH]c2ccccc12)NC(=O)[C@@H](CC=C)CC(=O)N[C@@H](CO)Cc1ccccc1,7%,4%,i,i,6%,22%
Cc1ccc2nc(/C(C#N)=C/c3ccc(-c4ccccc4C(=O)O)o3)[nH]c2c1,u,0%,i,i,-5%,27%
CCn1c(C(=O)NCc2ccccn2)cc2sccc21,1%,-5%[38.3 µM],i,15µM*,-6%,10%
CCCCOc1ccc(C(=O)NCC(=O)NCc2ccccn2)cc1,11%,5%,0.52µM*,u,u,57%
O=C(CCCCCCCC(=O)Nc1ccc(C(=O)c2ccccc2)cc1)Nc1ccc(C(=O)c2ccccc2)cc1,40µM*,x,x,x,x,x
Cc1[nH]c2nc3ccccc3n2c(=O)c1Cc1ccc(Br)cc1,20%,x,x,x,x,x
